In PubChem BioAssay AID1053122 (Broad Institute, 2014) one finds outcome data, which are given here for twelve molecules.

The nature of the test: YAP1 pathway inhibition via CTGF transcript levels, dose response, cell-based, DLD1 colon cancer, RT-qPCR, cherry-pick (AID 1053122).

Potency and affinity values are given separately. Calls of active or inactive are those of the source.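 The calls were made as follows: active = CTGF level falls with dose and the fitted half-maximal dose is at most twice the top valid dose; inconclusive = flat fit with 30 to 70% drop, or a poor fit; inactive = the rest.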

On to `COc1cccc(-c2ccc([C@H]3[C@@H](CO)N4CCCCN(C(=O)Cc5ccncc5)C[C@@H]34)cc2)c1`, for which the molecule was called inactive.

In the case of `COc1cccc(-c2ccc([C@H]3[C@H](CO)N4CCCCN(C(=O)Cc5ccncc5)C[C@@H]34)cc2)c1`, the molecule was classed as inactive.

`COc1cccc(-c2ccc([C@H]3[C@@H](CO)N4CCCCN(C(=O)Cc5ccncc5)C[C@H]34)cc2)c1`: the call was inactive.

Regarding `O=C(Cc1ccncc1)N1CCCCN2[C@H](C1)[C@@H](c1ccc(C#Cc3ccccc3F)cc1)[C@@H]2CO`, the molecule was classed as inactive.

For `COc1cccc(-c2ccc([C@@H]3[C@@H](CO)N4CCCCN(C(=O)Cc5ccncc5)C[C@@H]34)cc2)c1`, the result was inactive.

Take `O=C(Cc1ccncc1)N1CCCCN2[C@H](CO)[C@H](c3ccc(C#Cc4ccccc4F)cc3)[C@H]2C1`: the outcome was inactive.

In the case of `COc1cccc(-c2ccc([C@@H]3[C@@H](CO)N4CCCCN(C(=O)Cc5ccncc5)C[C@H]34)cc2)c1`, the call was inactive.

On to `COc1cccc(-c2ccc([C@@H]3[C@H]4CN(C(=O)Cc5ccncc5)CCCCN4[C@H]3CO)cc2)c1`, for which the molecule was classed as inactive.

`O=C(Cc1ccncc1)N1CCCCN2[C@H](CO)[C@@H](c3ccc(C#Cc4ccccc4F)cc3)[C@H]2C1`: the molecule was classed as inactive.

Consider `O=C(Cc1ccncc1)N1CCCCN2[C@@H](CO)[C@@H](c3ccc(C#Cc4ccccc4F)cc3)[C@@H]2C1`, for which the call was inactive.

With `O=C(Cc1ccncc1)N1CCCCN2[C@H](CO)[C@@H](c3ccc(C#Cc4ccccc4F)cc3)[C@@H]2C1`, the molecule was called inactive.

With `COc1cccc(-c2ccc([C@@H]3[C@H](CO)N4CCCCN(C(=O)Cc5ccncc5)C[C@@H]34)cc2)c1`, the molecule was called inactive.
